# Assay outcomes deposited in PubChem by National Center for Advancing Translational Sciences (NCATS).
# ELG1 genotoxic = qHTS screen for small molecules that induce genotoxicity in human embryonic kidney (HEK293T) cells expressing luciferase-tagged ELG1; Potency, µM (titrated, usually from 46 µM), for the others: at the highest dose activity change, positive = activation, most hits filed as activators; HEK293T ELG1-luciferase reporter, luminescence, 16 h; hit rate 1.3% among 330,000; note: % of control where 0% means no effect; nearly all actives have a fitted effect of over 60% in size
#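 Step 1: seed 2,000 HEK293T ELG1-luciferase cells per well. Step 2: add compound or DMSO, incubate 16 hr at 37 °C. Step 3: ONE-Glo, 30 min at room temperature, read luminescence.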
# SMN2 splice up = qHTS Assay for Enhancers of SMN2 Splice Variant Expression | HEK293 SMN2-luciferase splicing reporter, luminescence, 30-36 h | Potency, µM (doses to about 46.1 µM), for inactives: top-dose activity change, positive = activation, actives largely listed as activators | hit rate 2.8% among 210,000; note: % of control where 0% means no effect; nearly all actives have a fitted effect of over 55% in size
#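 HEK293 cells carry an SMN2 minigene-luciferase reporter in which exon 7 inclusion puts luciferase in frame. Cells were seeded at 2000 cells/well, attached for 10-12 hours, then exposed to compounds for 30-36 hours at 37C before ONE-Glo luminescence.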
# FLuc modulator = qHTS profiling assay for firefly luciferase inhibitor/activator using purifed enzyme and Km concentrations of substrates (counterscreen for miR-21 project). purified FLuc, Km substrates, luminescence inhibition. Potency, µM (doses to about 57.5 µM), without a hit: at the highest dose activity change, negative = inhibition, usual class: inhibitors. hit rate 6.9% among 360,000;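 note: plate controls were vehicle for no effect and reference inhibitor for full effect; nearly all actives have a fitted effect of over 55% in size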
# Target sequence (P08659 whole entry, looked up): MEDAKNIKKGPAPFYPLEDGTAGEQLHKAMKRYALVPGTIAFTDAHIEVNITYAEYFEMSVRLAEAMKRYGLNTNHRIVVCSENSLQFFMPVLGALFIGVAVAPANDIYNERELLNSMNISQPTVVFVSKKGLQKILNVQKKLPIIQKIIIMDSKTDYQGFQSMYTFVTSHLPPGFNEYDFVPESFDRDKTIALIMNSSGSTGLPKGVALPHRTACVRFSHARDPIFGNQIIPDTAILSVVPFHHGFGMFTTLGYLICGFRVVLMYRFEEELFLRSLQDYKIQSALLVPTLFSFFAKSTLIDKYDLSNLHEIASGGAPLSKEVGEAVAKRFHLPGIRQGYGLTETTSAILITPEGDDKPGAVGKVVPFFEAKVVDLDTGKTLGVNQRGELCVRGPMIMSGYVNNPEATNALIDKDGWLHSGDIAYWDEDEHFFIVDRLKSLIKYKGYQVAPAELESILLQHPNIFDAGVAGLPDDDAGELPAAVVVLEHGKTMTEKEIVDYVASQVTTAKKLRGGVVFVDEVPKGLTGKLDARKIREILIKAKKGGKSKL
#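 Biochemical qHTS of compounds, final roughly 60 µM downward over six points, against 10 nM purified firefly luciferase using Km concentrations of substrates (10 uM D-luciferin, 10 uM ATP) in Tris acetate pH 7.5 buffer; luminescence output.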
# NPC1 prom act = qHTS Assay for NPC1 Promoter Activators. hit rate 2.4% among 320,000. Huh7 NPC1 promoter luciferase reporter, 24 h. Potency, µM (doses to about 9.22 µM), for the others: at the top dose activation, actives largely listed as activators; note: % of control where 0% means no effect; nearly all actives have a fitted effect of over 60% in size
#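 NPC1 promoter–luciferase Huh7 cells; 24 h compound; luminescence.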
# Rab9 promoter act = qHTS Assay for Rab9 Promoter Activators. Huh7 Rab9 promoter-luciferase reporter, luminescence, 24 h. Potency, µM (titrated, usually from 9.22 µM), for the others: at the highest dose activation, negative = inhibition, most hits filed as activators. hit rate 2.8% among 320,000. AID 485297, 2010; note: % of control where 0% means no effect; nearly all actives have a fitted effect of over 60% in size
#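 Huh7 reporter line, Rab9 promoter upstream of luciferase. Compound exposure 24 h at 37 °C in reduced-serum medium with 10% FBS. Read-out: luminescence.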
# ELG1 repair inh = qHTS screen for small molecules that inhibit ELG1-dependent DNA repair in human embryonic kidney (HEK293T) cells expressing luciferase-tagged ELG1 | hit rate 2.3% among 330,000 | Potency, µM (top dose mostly 46.1 µM), for the others: at the top dose activity change, negative = inhibition, most hits filed as inhibitors | AID 504467, 2011 | HEK293T ELG1-luciferase reporter, luminescence, 16 h; DNA damage induced by 5-fluorouridine; note: % is set by controls: 0 for no effect and ±100 for the full control effect; nearly all actives have a fitted effect of over 55% in size
#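 Step one: seed 2,000 cells per well. Step two: pin-transfer compound or DMSO alongside 5-fluorouridine. Step three: incubate 16 hr, 37 °C, 5% CO2. Step four: add ONE-Glo, wait 30 min, read luminescence.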
# Active calls of the source: *; ? = inconclusive; · = no result shown; [ ] = remark or other dose. A selection: hits, their analogues and other compounds. The true share with any hit is near 9.3%. Calls come from the whole dose curve; as a rule, active = well fitted curve in the direction sought with a large enough effect; inconclusive = small, poorly fitted or top-dose-only effect, or another doubt; inactive = no such curve, though single readings can be large; an effect the other way counts as inactive or inconclusive. Potency is the fitted concentration of half-maximal effect.
SMILES,ELG1 genotoxic,SMN2 splice up,FLuc modulator,NPC1 prom act,Rab9 promoter act,ELG1 repair inh
Cc1ccc(CCNC(=O)c2nc(CS(=O)(=O)c3ccc(Cl)cc3)no2)cc1,-6.9%,·,0.1%,1.5%,-0.9%,-5.3%
COc1ccccc1C(CNc1ccc(S(=O)(=O)N2CCCC2)cc1[N+](=O)[O-])N(C)C (configuration not stated),-14.4%,·,-0.6%,1.9%,10.7%,11.6µM*
CC(C)c1nc(N2CCN(C(=O)c3ccco3)CC2)c2c3c(sc2n1)CCCC3,-6.5%,-32.7%,-1.1%,2.2%,-7.9%,?
O=C1Nc2ccccc2CCC1Sc1nnc(-c2ccc(Cl)cc2)s1 (configuration not stated),0.2%,-71.8%,0.4%,-2.0%,-0.6%,?
N/C(CS(=O)(=O)c1ccccn1)=N\OC(=O)c1ccc(Cl)cc1,8.8%,·,-12.9%,2.4%,-2.7%,?
O=C(O)c1ccc(CSc2nc3ccc(NC(=O)c4ccccc4C(=O)O)cc3s2)cc1,-0.7%,19.3%,16.9µM*,-5.1%,-4.5%,4.6%
Cn1c(N)c(C(=O)COC(=O)c2ccc(-c3ccccc3)cc2)c(=O)n(C)c1=O,-6.4%,·,·,·,·,23.1µM*
CN(C)c1ccc(C(CNS(=O)(=O)c2ccc(F)cc2)N2CCCC2)cc1 (configuration not stated),·,·,0.2%,·,·,·
COc1ccc(-c2coc(CCC(=O)N3CCN(c4cc(C)ccc4C)CC3)n2)cc1,-1.0%,·,·,·,·,-6.4%
Oc1ccc(/C=N/NC(=S)Nc2cccnc2)cc1,?,·,6.75µM*,3.16µM*,?,?
Cc1cc(C(=O)NC(C)c2ccc3c(c2)OCO3)cs1 (configuration not stated),-4.0%,-19.2%,0.5%,11.4%,0.9%,20.8%
COc1ccc(CNC(=O)c2ccc(CS(=O)c3ccccc3)o2)cc1 (configuration not stated),-0.6%,·,-4.0%,-2.7%,9.4%,-0.8%
COc1cccc(OC)c1C(=O)Nc1nc2cc3c(cc2s1)OCO3,-2.6%,·,2.3%,9.9%,8.9%,4.3%
O=C(CNC(=O)c1ccco1)Nc1ccc(N2CCCCCC2)cc1,?,·,16.9µM*,29.2%,27.9%,?
Cc1ccc(-n2nc3c(=O)n(CC(=O)NCCC(C)C)nc(C)c3c2C)cc1,·,·,3.3%,·,·,·
CC1(C)Cc2c(cnn2-c2cccc(F)c2)C(NC(=O)CSc2ccccn2)C1 (configuration not stated),0.9%,·,-1.6%,-4.2%,3.7%,1.4%
CCOC(=O)c1cccc(NC(=O)CCc2c(C)nc3cc(-c4ccc(Cl)cc4)nn3c2C)c1,·,-21.0%,12µM*,·,·,·
COc1cc(OC)cc(-c2nnc(SCc3c(F)cccc3Cl)o2)c1,?,20.5%,?,3.16µM*,3.55µM*,?
COc1cccc(/C=N/NC(=S)Nc2cccnc2)c1,8.8%,-4.6%,15.1µM*,8.4%,7.7%,?
CC(C)c1ccc(NC(=O)COc2ccccc2)cc1,?,·,16.9µM*,?,?,?
O=C(N/N=C/c1ccc[nH]1)c1ccc(Cl)cc1,18.6%,8.3%,10.7µM*,-23.7%,-2.5%,?
COc1cc(CN(C(=O)c2cccs2)C2CCS(=O)(=O)C2)cc(OC)c1OC (configuration not stated),1.6%,·,8.9%,0.8%,-1.9%,13.3%
O=C(Cc1ccc(F)cc1)N/N=C/c1ccccn1,1.0%,2.8%,0.6%,1.0%,-2.0%,4.9%
C[C@@]12C(=O)N(Cc3ccccc3)CC(=O)N1[C@H](/C=C/c1ccccc1)[C@@H]1C(=O)N(c3ccccc3)C(=O)[C@@H]12,2.0%,·,2.5%,-0.7%,-10.6%,?
O=C(NNC(=O)c1cc(-c2ccc(Cl)c(Cl)c2)nc2ccccc12)Nc1ccccc1,-11.9%,-8.1%,6.75µM*,-0.8%,2.4%,-14.8%
SMILES,ELG1 genotoxic,SMN2 splice up,FLuc modulator,NPC1 prom act,Rab9 promoter act,ELG1 repair inh
CC1(C(=O)NCC2CCCO2)Oc2cccnc2NC1=O (configuration not stated),0.3%,·,-1.6%,-2.0%,0.5%,9.6%
Cc1ccc(S(=O)(=O)/N=C2\C=C(Nc3ccc(O)cc3)C(=O)c3ccccc32)cc1,-11.8%,·,·,·,·,10.3µM*
CC(=O)c1c(C)[nH]c(C(=O)Nc2ccccn2)c1C,10.3µM*,·,9.53µM*,1.26µM*,3.16µM*,?
O=C(Nc1ccc(Cc2ccncc2)cc1)C1CCC(N2C(=O)C3C4C=CC(C5CC45)C3C2=O)CC1 (configuration not stated),-34.0%,-66.4%,-1.7%,-3.6%,-21.0%,8.2µM*
CCC1(c2ccc(F)cc2)NC(=O)N(CC(=O)Nc2ccc(-c3nc4ccc(C)cc4s3)cc2)C1=O (configuration not stated),?,3.98µM*,3.38µM*,2.82µM*,1.41µM*,?
O=C1Nc2ccccc2/C1=C/C(=O)c1cccs1,-5.6%,?,15.1µM*,-3.2%,15.3%,-3.3%
Nc1nc2ccccc2n1C(=O)c1ccccc1,0.651µM*,1.58µM*,0.757µM*,?,0.355µM*,?
COc1ccc(/C=C2\COc3ccccc3C2=O)c(OC)c1,?,·,4.78µM*,-17.2%,0.0%,?
Cc1ccc(C(=O)NC2CCSC2=O)cc1 (configuration not stated),6.2%,-15.2%,4.2%,0.2%,-8.5%,25.9%
O=C1c2cccc3cccc(c23)N1Cc1cccc(F)c1,5.7%,·,0.7%,-1.2%,4.5%,12.0%
Cn1c(/C=C/c2ccccc2)nc2ccccc21,?,·,0.135µM*,0.562µM*,?,?
Cc1ccccc1C(=O)Nc1ccccn1,·,-19.4%,-12.6%,·,·,·
CN(C1CCCCC1)S(=O)(=O)c1ccc(SCC(=O)C(C)(C)C)nc1,-1.1%,·,·,·,·,?
Cc1occc1-c1nnc(-c2cc([N+](=O)[O-])cc([N+](=O)[O-])c2)o1,-2.5%,·,-0.8%,18.4%,27.5%,3.5%
CCn1cc(C(=O)NCc2ccco2)c(=O)c2cc(S(=O)(=O)N3CCc4ccccc4C3)ccc21,-5.4%,-5.3%,-4.1%,0.1%,3.7%,10.3µM*
Brc1csc(C=Nc2ccc3c(c2)OCCOCCOCCOCCO3)c1,1.5%,-3.6%,3.4%,-2.3%,0.0%,?
CCC1(c2ccccc2)NC(=O)N(CC(=O)NCC2COc3ccccc3O2)C1=O (configuration not stated),0.0%,·,2.3%,2.8%,-0.3%,10.3%
Cc1ccc(NC(=S)N2CCCC2)cc1,10.9%,25.0%,?,21.8%,28.8%,?
COc1cc(NC(=O)CSc2ncc3c(n2)-c2ccc(Cl)cc2N(Cc2ccccc2)S3(=O)=O)cc(OC)c1,·,·,-3.5%,·,·,·
